# Compound activity as filed in PubChem.
# The list is not random: actives were taken first. Their share in the collection is about 7.5%.
# Luc counter = blocks Kinase-Glo luciferase, a counter-screen artifact; AID 1379; Potency, µM (highest dose often 38.3 µM), without a hit: at the highest dose activity change, negative = inhibition, hits mostly inhibitors; Kinase-Glo luciferase, ATP luminescence, 8 min; 0.28% of 200,000 active; Q27757; further: on the % scale 0 is the no-effect control and ±100 the full control effect; nearly all actives have a fitted effect of over 60% in size
#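 Compounds were added to a substrate mix at pH 7.2 (50 mM imidazole, 10 uM ATP, within the enzyme's linear range), followed by Kinase-Glo detection reagent; luminescence was measured after 8 minutes at ambient temperature.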
# NPC1 prom act = NPC1 promoter activation. Huh7 NPC1 promoter luciferase reporter, 24 h. Potency, µM (series often up to 9.22 µM), for inactives: top-dose activation, most hits filed as activators. 2.4% of 320,000 active. AID 485313; further: % of control where 0% means no effect; nearly all actives have a fitted effect of over 60% in size
#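 Huh7 cells stably carrying NPC1 promoter–luciferase, plated in Opti-MEM with 10% FBS for 2 h, were exposed to compound in DMSO for 24 h at 37 °C; luciferase reagent was added for 10 min and luminescence read.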
# SMN2 splice enh = SMN2 splice variant enhancement; HEK293 SMN2-luciferase splicing reporter, luminescence, 30-36 h; Potency, µM (top dose mostly 46.1 µM), for the others: at the top dose activity change, positive = activation, most hits filed as activators; 2.8% of 210,000 active; further: % of control where 0% means no effect; nearly all actives have a fitted effect of over 55% in size
#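 qHTS luciferase splicing reporter: luminescence rises when SMN2 exon 7 is included in transfected HEK293 cells. Compound exposure lasted 30-36 h at 37C, with 4.5 mM final sodium butyrate as control, followed by a ONE-Glo read.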
# FLuc counter = inhibits or activates purified firefly luciferase, miR-21 counter-screen. P08659. purified FLuc, Km substrates, luminescence inhibition. Potency, µM (doses to about 57.5 µM), for the others: top-dose activity change, negative = inhibition, most hits filed as inhibitors. 6.9% of 360,000 active;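 further: plate controls were vehicle for no effect and reference inhibitor for full effect; nearly all actives have a fitted effect of over 55% in size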
# Target sequence (P08659 whole entry, looked up): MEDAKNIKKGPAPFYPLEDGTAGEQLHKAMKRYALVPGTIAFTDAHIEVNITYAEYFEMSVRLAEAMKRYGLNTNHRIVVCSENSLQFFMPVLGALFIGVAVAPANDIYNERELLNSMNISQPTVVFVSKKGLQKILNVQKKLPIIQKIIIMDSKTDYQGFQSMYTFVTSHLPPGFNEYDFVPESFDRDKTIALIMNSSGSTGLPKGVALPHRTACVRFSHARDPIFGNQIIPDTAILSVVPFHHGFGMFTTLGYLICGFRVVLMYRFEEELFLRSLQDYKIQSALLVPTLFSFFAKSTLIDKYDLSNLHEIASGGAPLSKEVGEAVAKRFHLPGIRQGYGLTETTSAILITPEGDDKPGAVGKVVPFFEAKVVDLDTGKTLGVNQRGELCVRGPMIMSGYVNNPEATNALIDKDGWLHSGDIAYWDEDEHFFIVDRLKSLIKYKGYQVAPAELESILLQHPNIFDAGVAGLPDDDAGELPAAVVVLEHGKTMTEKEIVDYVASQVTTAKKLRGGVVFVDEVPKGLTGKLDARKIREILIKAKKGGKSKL
#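 Purified P. pyralis luciferase, 10 nM final, with Km-level 10 uM D-luciferin and 10 uM ATP in 50 mM Tris acetate pH 7.5, 10 mM Mg acetate, 0.01% Tween-20, 0.05% BSA; 6-point qHTS titration about 60 µM downward; luminescence read.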
# ELG1 genotoxic = genotoxicity induction in ELG1-luciferase HEK293T cells | AID 504466 | HEK293T ELG1-luciferase reporter, luminescence, 16 h | Potency, µM (titrated, usually from 46 µM), for inactives: top-dose activity change, positive = activation, hits mostly activators | 1.3% of 330,000 active; further: % of control where 0% means no effect; nearly all actives have a fitted effect of over 60% in size
#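 After overnight (16 hr) compound treatment at 37 °C, ELG1-luciferase HEK293T cells were lysed with ONE-Glo; luminescence quantified 30 min later at room temperature.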
# Rab9 prom act = activators of Rab9 promoter | Huh7 Rab9 promoter-luciferase reporter, luminescence, 24 h | Potency, µM (series often up to 9.22 µM), inactives show at the top dose activation, negative = inhibition, most hits filed as activators | 2.8% of 320,000 active; further: % of control where 0% means no effect; nearly all actives have a fitted effect of over 60% in size
#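 Cell-based reporter: Huh7 stable for Rab9 promoter-driven luciferase, plated in reduced-serum medium with 10% FBS at 1500 cells/well, compound-treated 24 h at 37 °C, luminescence read after 10 min reagent.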
# The depositor's hits bear a star; ? = inconclusive; . = not tested or not shown. The call rests on the fitted dose curve; in most records, active means well fitted curve in the direction sought with a large enough effect; inconclusive means small, poorly fitted or top-dose-only effect, or another doubt; inactive means no such curve, though single readings can be large; an effect the other way counts as inactive or inconclusive. Potency means the concentration at half of the fitted maximal effect.
SMILES,Luc counter,NPC1 prom act,SMN2 splice enh,FLuc counter,ELG1 genotoxic,Rab9 prom act
O=[N+]([O-])c1ccc2nc(-c3ccc(Cl)cc3)[nH]c2c1,-4%,2µM*,3.2µM*,3µM*,-1%,1.6µM*
CSc1nnc2[nH]c(=O)cc(C)n12,.,.,.,7%,.,.
O=C(Nc1ccc(Cl)c(Cl)c1)c1ccccc1,.,3.2µM*,.,3.8µM*,?,1.6µM*
CN=c1scc(-c2ccc(OC)cc2)n1/N=C(\C)c1cccnc1,3%,14%,-21%,12µM*,-2%,1%
CC(C)(C)NC(=S)NCCc1ccccc1,.,3.2µM*,.,11µM*,?,1.8µM*
Oc1ccccc1-c1nnc(COc2ccccc2)o1,-4%,8%,-4%,15µM*,?,4%
Cc1ccc(C)c(NC(=O)CSc2nncn2C)c1,.,-2%,.,-1%,0%,-3%
CCn1c(C(=O)NC2CCC(C)CC2)cc2sccc21 (stereo not drawn),.,3.5µM*,.,15µM*,?,?
CCCCCCSc1ccc(-c2nc3cnccn3c2NCCCC)cc1,.,.,.,.,-2%,.
O=C(/C=C/c1cccc([N+](=O)[O-])c1)Nc1cc(C(=O)O)cc(C(=O)O)c1,6%,-9%,-45%,-18%,-9%,2%
COc1ccc(CCNC(=O)C(=O)c2cn(CC(=O)N3CCOCC3)c3ccccc23)cc1OC,.,-1%,.,21µM*,6%,1%
N#C/C(=C\c1ccccn1)c1ccccn1,.,29%,.,?,5%,?
CSc1ccc(/C=C/C(=O)c2ccc(NC(=O)C(C)C)cc2)cc1,-2%,-2%,-14%,9.5µM*,-2%,-10%
CCOC(=O)Cc1ccc(NC(=O)N(Cc2ccc(CC)cc2)Cc2cn[nH]c2-c2ccc(OC)cc2)cc1,.,.,.,-11%,.,.
COC(=O)/C(=C\C(=O)c1ccccc1)Nc1ccc(OC)cc1,.,0%,.,?,1%,4%
Nc1ccccc1C(=O)N1CCc2ccccc21,.,?,.,19µM*,11%,?
COC(=O)c1nc(NC(=O)c2ccc(Br)cc2)n[nH]1,-2%,.,-15%,1%,.,.
CN(C(=O)COC(=O)c1cccnc1Nc1ccccc1F)C1CCS(=O)(=O)C1 (stereo not drawn),-21%,-1%,-15%,-1%,0%,-1%
CCN(CC)S(=O)(=O)c1cccc(-c2cn3cc(C)ccc3n2)c1,-4%,12%,-29%,4.8µM*,?,16%
CCOc1cccc(C(=O)Nc2cccc(-c3nnc(-c4ccccc4)o3)c2)c1,-6%,1%,-15%,6.7µM*,-9%,6%
O=C1CCCC(O)=C1N=Nc1ccc(Cl)c(Cl)c1,-8%,-1%,-4%,?,5%,4%
O=C(O)Cn1cc(/C=N/Nc2ccc([N+](=O)[O-])cn2)c2ccccc21,.,2%,.,13µM*,0%,-3%
CCC(=O)C(C#N)(c1ccc(OC)c(OC)c1)C(C)C (stereo not drawn),.,-1%,.,0%,0%,-7%
O=C(c1ccccc1)N1N=C(c2ccccc2)CC1(O)C(F)(F)F (stereo not drawn),.,1%,.,2%,0%,-3%
COc1cccc(OCc2nc3ncc(Br)cc3[nH]2)c1,1%,-8%,?,-19%,?,12%
COc1ccc2cc(C(=O)N/N=C/c3sc4ccccc4c3O)ccc2c1,-5%,-3%,-106%,13µM*,?,-14%
COc1ccc(CC(=O)Nc2ccc(NC(=O)c3ccccc3F)cc2)cc1,1%,-5%,.,1%,10%,-3%
CN(C)C(=O)c1cc(C(=O)c2ccc(C(F)(F)F)cc2)c[nH]1,.,?,.,13µM*,?,?
Cc1cc(NC(=O)Nc2ccccc2[N+](=O)[O-])n(C)n1,.,-2%,.,-1%,2%,-2%
